# According to PubChem BioAssay (Tox21):
# Records with an inconclusive call do not appear. Unmarked numbers belong to inactive results. The source made the active and inactive calls. Unless noted, the call rests on the fitted dose curve.
# Assay: qHTS assay for small molecule agonists of the antioxidant response element (ARE) signaling pathway (AID 743202; active means well fitted activation curve with a large enough effect in the signal ratio in the repeat runs, not every such curve was filed as active; the % refers to the signal ratio)
# Conditions: HepG2 ARE-bla reporter, beta-lactamase FRET, 16 h; series mostly up to 73.3 µM; activation: at the top concentration
# Outline: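 HepG2 ARE-bla cells; 16 h treatment at 37 C; FRET-based beta-lactamase fluorescence read after 2 h substrate incubation at room temperature.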
# On the % scale 0 is the no-effect control and ±100 the full control effect; potency means the concentration at half of the fitted maximal effect.
SMILES,Potency,activation
O=C(O)Cc1cc(I)c(Oc2ccc(O)c(I)c2)c(I)c1,15.4 µM (active),–
CC(=O)c1c(C)c([N+](=O)[O-])c(C(C)(C)C)c([N+](=O)[O-])c1C,–,-11.8%
Cc1ncsc1CCO,–,2.47%
Cc1cccc(C(C)(C)C)c1O,–,7.38%
O=C(Cl)c1ccc([N+](=O)[O-])cc1,–,-9.42%
CN(C)C/C=C(/c1ccc(Br)cc1)c1cccnc1,–,-19.8%
COc1ccc([C@@H]2Sc3ccccc3N(CCN(C)C)C(=O)[C@@H]2OC(C)=O)cc1,–,-12.1%
CCOC(=S)SSC(=S)OCC,–,12%
SC1CCCC1,–,-3.89%
CCN(CC)CCOC(=O)C1(c2ccccc2)CCCC1,–,0.366%
CCCCCCCCCCCCCCCBr,–,-13.3%
NCc1ccccc1,–,-8.22%
C1=Cc2ccccc2C1,–,15.6%
CN(C)CC/C=C1\c2ccccc2COc2ccccc21,–,-12.5%
C=CC(C)(CCC=C(C)C)OC(=O)c1ccccc1 (centres undefined),–,-0.526%
CCN(CC)CCNC(C(=O)OCCC(C)C)c1ccccc1 (centres undefined),–,-8.93%
CC(C)(C)C1CCCCC1O (centres undefined),–,-17%
Cc1ccc(C(=O)C(C)CN2CCCCC2)cc1 (centres undefined),23.7 µM (active),–
O=C(C(=O)c1ccc(Br)cc1)c1ccc(Br)cc1,–,6.78% [at 34.3 µM]
OCC1CC2CC1C1CCC(CO)C21 (centres undefined),–,0.38%

# Assay: qHTS assay for small molecule agonists of the antioxidant response element (ARE) signaling pathway - cell viability counter screen (AID 743203); further: nearly all actives have a fitted effect of over 55% in size
# Conditions: ARE-bla HepG2 viability, CellTiter-Glo luminescence, 16 h; series mostly up to 73.3 µM; viability change, negative = cytotoxic: at the top concentration
# Outline: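 Luminescence read-out (CellTiter-Glo, 30 min at room temperature) measured cell viability in the same wells as the ARE beta-lactamase reporter. HepG2 ARE-bla cells were treated with compounds for 16 hrs at 37C/5% CO2.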
SMILES,"viability change, negative = cytotoxic",Potency
O=C(/C=C/c1ccc(O)c(O)c1)O[C@@H]1C[C@](O)(C(=O)O)C[C@@H](O)[C@H]1O,1.88% [at 94.8 µM],–
CC(=O)c1c(C)c([N+](=O)[O-])c(C(C)(C)C)c([N+](=O)[O-])c1C,-14.6%,–
CC(C)NCC(O)c1cc(O)cc(O)c1 (centres undefined),-7.86%,–
Cc1ncsc1CCO,-12.6%,–
Cc1cccc(C(C)(C)C)c1O,12.9%,–
O=C(O)c1cccc(N(Cc2cccnc2)c2ccc(OC(F)F)c(OC(F)F)c2)c1,-12%,–
O=C(Cl)c1ccc([N+](=O)[O-])cc1,-0.292%,–
NC(N)=NN=C(/C=C/c1ccc([N+](=O)[O-])o1)/C=C/c1ccc([N+](=O)[O-])o1,–,5.96 µM (active)
CN(C)C/C=C(/c1ccc(Br)cc1)c1cccnc1,0.895%,–
CC(C)(C)c1ccc(S)cc1,5.83%,–
COc1ccc([C@@H]2Sc3ccccc3N(CCN(C)C)C(=O)[C@@H]2OC(C)=O)cc1,2.04%,–
CCCCCCCCCC=O,-13.5%,–
N=C(N=C(N)N)N1CCOCC1,8.64%,–
CCOc1cc(OCC)c(C(=O)CCC(=O)O)cc1OCC,11.9%,–
Oc1ccc(O)c2c(O)cccc12,-0.213%,–
CCOC(=S)SSC(=S)OCC,2.98%,–
CCOc1nc2cccc(C(=O)O)c2n1Cc1ccc(-c2ccccc2-c2nn[nH]n2)cc1,-0.956%,–
C[C@@H](C1=C(CCN(C)C)Cc2ccccc21)c1ccccn1,-0.907%,–

SMILES,"viability change, negative = cytotoxic",Potency
SC1CCCC1,2.41%,–
CCN(CC)CCOC(=O)C1(c2ccccc2)CCCC1,3.32%,–
Nc1nc(N)c2nc(CNc3ccc(C(=O)N[C@@H](CCC(=O)O)C(=O)O)cc3)cnc2n1,–,0.0051 µM (active)
CC(C(=O)O)c1ccc(-c2ccccc2)c(F)c1 (centres undefined),0.344%,–
CCCCCCCCCCCCC(=O)O,-5% [at 94.8 µM],–
CCCCCCCCCCCCCCCBr,-1.84%,–
O=C1c2cccc(O)c2C(=O)c2c(O)cc(CO)cc21,1.26%,–
NCc1ccccc1,0.261%,–
C1=Cc2ccccc2C1,-3.48%,–
CN(C)CC/C=C1\c2ccccc2COc2ccccc21,-10.9%,–
C=CC(C)(CCC=C(C)C)OC(=O)c1ccccc1 (centres undefined),-25.3%,–
CCN(CC)CCNC(C(=O)OCCC(C)C)c1ccccc1 (centres undefined),1.49%,–
CC(C)(C)C1CCCCC1O (centres undefined),3.85%,–
Cc1ccc(C(=O)C(C)CN2CCCCC2)cc1 (centres undefined),-1.37%,–
c1ccc(OCc2ccc(CCCN3CCOCC3)cc2)cc1,0.722%,–
O=C(C(=O)c1ccc(Br)cc1)c1ccc(Br)cc1,-2.22% [at 34.3 µM],–
OCC1CC2CC1C1CCC(CO)C21 (centres undefined),-4.88%,–
C=CC(=O)OCC(C)OCC(C)OCC(C)OC(=O)C=C (centres undefined),-13.3%,–

# Assay: qHTS assay for small molecule activators of the heat shock response signaling pathway - cell viability counter screen (AID 743209; active means well fitted cell-killing curve with a large enough effect in the repeat runs; further: nearly all actives have a fitted effect of over 50% in size)
# Conditions: HSE-bla HeLa viability, CellTiter-Glo luminescence, 5 h; series mostly up to 62.6 µM; activity change, negative = cytotoxicity: at the top concentration
# Outline: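 HSE-bla HeLa; 1500 cells/well; overnight 37 C, 5% CO2; compound 5 h 37 C; LiveBLAzer B/G substrate 2.5 h RT; CellTiter-Glo 30 min RT; luminescence.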
SMILES,"activity change, negative = cytotoxicity",Potency
O=C(O)Cc1cc(I)c(Oc2ccc(O)c(I)c2)c(I)c1,-12.3%,–
CC(=O)c1c(C)c([N+](=O)[O-])c(C(C)(C)C)c([N+](=O)[O-])c1C,1.9%,–
CC(C)NCC(O)c1cc(O)cc(O)c1 (centres undefined),4.83%,–
Cc1ncsc1CCO,-0.864%,–
Cc1cccc(C(C)(C)C)c1O,2.77%,–
O=C(O)c1cccc(N(Cc2cccnc2)c2ccc(OC(F)F)c(OC(F)F)c2)c1,-2.49%,–
O=C(Cl)c1ccc([N+](=O)[O-])cc1,-1.9%,–
NC(N)=NN=C(/C=C/c1ccc([N+](=O)[O-])o1)/C=C/c1ccc([N+](=O)[O-])o1,–,5.31 µM (active)
CCCCCCc1ccc(N)cc1,9.26%,–
CN(C)C/C=C(/c1ccc(Br)cc1)c1cccnc1,15.8%,–
CC(C)(C)c1ccc(S)cc1,-8.96%,–
CCCCCCCCCC=O,-13%,–
N=C(N=C(N)N)N1CCOCC1,4.01%,–
CCOc1cc(OCC)c(C(=O)CCC(=O)O)cc1OCC,9.36%,–
Oc1ccc(O)c2c(O)cccc12,-3%,–
CCOc1nc2cccc(C(=O)O)c2n1Cc1ccc(-c2ccccc2-c2nn[nH]n2)cc1,8.6%,–
CCN(CC)CCOC(=O)C1(c2ccccc2)CCCC1,17.4%,–
Nc1nc(N)c2nc(CNc3ccc(C(=O)N[C@@H](CCC(=O)O)C(=O)O)cc3)cnc2n1,3.7%,–
CC(C(=O)O)c1ccc(-c2ccccc2)c(F)c1 (centres undefined),0.679%,–
CCCCCCCCCCCCCCCBr,8.81%,–
O=C1c2cccc(O)c2C(=O)c2c(O)cc(CO)cc21,-1.14%,–
C1=Cc2ccccc2C1,-3.81%,–
CC(C)(C)C1CCCCC1O (centres undefined),-0.211%,–
Cc1ccc(C(=O)C(C)CN2CCCCC2)cc1 (centres undefined),2.25%,–
c1ccc(OCc2ccc(CCCN3CCOCC3)cc2)cc1,4.46%,–
O=C(C(=O)c1ccc(Br)cc1)c1ccc(Br)cc1,3.1% [at 29.1 µM],–
OCC1CC2CC1C1CCC(CO)C21 (centres undefined),1.07%,–
C=CC(=O)OCC(C)OCC(C)OCC(C)OC(=O)C=C (centres undefined),–,15.5 µM (active)
